A selection: hits, their analogues and other compounds. The true share with any hit is near 6.8%.
Pf Dd2 inh = blocks growth of Plasmodium falciparum Dd2 parasites | P. falciparum Dd2 growth, SYBR Green, 72 h; stronger effect = lower value | activity change, % at 10 µM | 2.3% of 94,000 active | AID 1159554; in the data active = activity change below about -80%; inconclusive = no clear call, values can overlap the other calls
C diff HTS = blocks growth of Clostridium difficile. Clostridium difficile clinical isolate growth, OD600, 24 h; stronger effect = lower value. growth activity, negative = inhibition, % at 16 µg/mL (by protocol). 0.25% of 86,000 active. AID 1259249;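 active = mean growth activity at or below -80% and every replicate also at or below -80%; inconclusive = mean at or below -80% but some replicate above -80%; inactive = mean growth activity above -80%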
T cruzi growth-1 = inhibitors of T. cruzi proliferation. AID 624255. inhibition, % at 8.34 µM. T. cruzi beta-gal in NIH3T3, GalScreen luminescence, 90 h. 5.9% of 77,000 active;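 active = mean inhibition above about 93%, with at least 55% of replicates each passing it, limit read from the data, passing the limit was not always enough; inconclusive = only one of those two conditions holds; inactive = neither condition holds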
T cruzi growth-2 = blocks T. cruzi growth in NIH3T3 host cells | shares compounds with T cruzi growth-1 | T. cruzi beta-gal in NIH3T3, GalScreen luminescence, 90 h | inhibition, % at 8.35 µM | 72% of 5,600 active | AID 651739;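 active = mean replicate inhibition above about 95% and at least 55% of replicates individually reaching it, limit read from the data; inconclusive = only one of the two criteria is met; inactive = neither criterion is met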
T cruzi growth-3 = blocks T. cruzi growth in NIH3T3 host cells; shares compounds with T cruzi growth-1; 21% of 5,600 active; inhibition, % at 2.09 µM; T. cruzi beta-gal in NIH3T3, GalScreen luminescence, 90 h;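 active = mean inhibition above about 95%, with at least 55% of replicates also reaching it, limit read from the data; inconclusive = meets just one of the two conditions; inactive = meets neither condition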
3T3 cytotox = cytotoxicity in mouse NIH/3T3 fibroblasts; shares compounds with T cruzi growth-1; NIH/3T3 viability, CellTiter-Glo ATP luminescence, 90 h; cytotoxicity (signal decrease), % at 8.35 µM; 14% of 5,600 active;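 active = mean signal decrease across replicates above about 35% based on untreated-well scatter, with enough replicates individually passing, limit read from the data; inconclusive = no rule stated though some were filed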
3T3 cytotox 2 = NIH/3T3 (mouse) viability loss | inhibition, % at 24.9 µM | 56% of 5,600 active | shares compounds with T cruzi growth-1 | NIH/3T3 viability, CellTiter-Glo ATP luminescence, 90 h;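 active = mean loss of cell viability signal at or above a set limit, and enough replicates individually reaching it; inconclusive = meets only the mean limit or only the replicate share; inactive = meets neither condition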
Of the large screens only hits and unclear results are named; the others gave an inactive call (follow-up assays come after a bar, where shown).

COc1ccc(-c2ccc([C@H]3[C@H]4CN(CC5CCOCC5)CCCCN4[C@H]3CO)cc2)cc1	none
C[C@@H]1CN([C@@H](C)CO)C(=O)c2cc(NC(=O)Nc3ccc(F)cc3)ccc2O[C@@H](C)CCCCO[C@@H]1CN(C)Cc1ccc(C(F)(F)F)cc1	T cruzi growth-1 101 (no result: C diff HTS) | T cruzi growth-2 105 | T cruzi growth-3 114 | 3T3 cytotox inactive | 3T3 cytotox 2 inactive
O=C(C[C@@H]1CC[C@@H]2[C@H](COC[C@H](O)CN2C(=O)c2ccc3c(c2)OCO3)O1)NC1Cc2ccccc2C1	none
C[C@H]1CCCCO[C@@H](CN(C)C(=O)Nc2ccc3c(c2)OCO3)[C@@H](C)CN([C@@H](C)CO)C(=O)c2cc(NS(=O)(=O)c3ccccc3)ccc2O1	none
C[C@@H]1CCCCO[C@H](CN(C)C(=O)Cc2ccccc2)[C@@H](C)CN([C@@H](C)CO)C(=O)c2cc(N(C)C)ccc2O1	T cruzi growth-1 97 | T cruzi growth-2 inactive | T cruzi growth-3 inactive | 3T3 cytotox inactive | 3T3 cytotox 2 inactive
O=C(Nc1ccc(F)cc1)N1C[C@@H]2[C@H](c3ccccc31)[C@H](CO)N2C(=O)c1ccccc1	none
Cc1noc(C)c1NC(=O)N(C)C[C@H]1Oc2ccc(NC(=O)CCN3CCOCC3)cc2C(=O)N([C@H](C)CO)C[C@H]1C	none
CC(C)CC#Cc1ccc2c(c1)O[C@@H](CN(C)C(=O)NC(C)C)[C@H](C)CN([C@H](C)CO)S2(=O)=O	none (no result: C diff HTS)
C[C@@H]1CCCCO[C@@H](CN(C)Cc2ccc(C(F)(F)F)cc2)[C@@H](C)CN([C@@H](C)CO)C(=O)c2cc(NC(=O)CCCN(C)C)ccc2O1	Pf Dd2 inh -85, T cruzi growth-1 100 | T cruzi growth-2 105 | T cruzi growth-3 inactive | 3T3 cytotox inactive | 3T3 cytotox 2 102
C[C@H](CO)N1C[C@H](C)[C@@H](CN(C)Cc2ccc(-c3ccccc3)cc2)Oc2ccc(NC(=O)Nc3ccc4c(c3)OCO4)cc2C1=O	none
Cc1noc(C)c1S(=O)(=O)Nc1ccc2c(c1)C(=O)N([C@H](C)CO)C[C@H](C)[C@@H](CN(C)Cc1ccc(C(F)(F)F)cc1)O2	none
C[C@@H]1CN([C@@H](C)CO)C(=O)Cc2cc(NC(=O)Cc3cn(C)c4ccccc34)ccc2O[C@H]1CN(C)C(=O)Nc1ccccc1	none
Cn1cnc(S(=O)(=O)N2CC[C@@H]3[C@H](CO)Nc4ccc(C#Cc5ccccc5)cc4[C@@H]32)c1	none
C[C@@H]1CCCCO[C@@H](CN(C)C(=O)C2CCCCC2)[C@@H](C)CN([C@@H](C)CO)C(=O)c2cc(NS(=O)(=O)c3ccc(F)cc3)ccc2O1	none
CCC(=O)N(C)C[C@H]1Oc2cc(-c3ccc(OC)cc3)ccc2S(=O)(=O)N([C@@H](C)CO)C[C@H]1C	none (no result: T cruzi growth-1)
O=C(C1CCCCC1)N1C[C@H]2[C@@H](c3ccccc31)[C@H](CO)N2Cc1ccccc1Cl	none
C[C@@H]1CN([C@@H](C)CO)S(=O)(=O)c2ccc(C#Cc3ccccc3F)cc2O[C@@H]1CN(C)C(=O)Cc1ccncc1	none (no result: T cruzi growth-1)
CCCN1C[C@H](C)[C@@H](OC)CN(C)C(=O)c2ccc(NC(=O)Nc3cccc(F)c3)cc2OC[C@H]1C	none (no result: C diff HTS)
C[C@@H]1CN([C@@H](C)CO)C(=O)c2c(c3ccccc3n2C)-c2ccccc2CO[C@H]1CN(C)C	T cruzi growth-1 inconclusive | T cruzi growth-2 inconclusive | T cruzi growth-3 inactive | 3T3 cytotox inactive | 3T3 cytotox 2 inactive
COc1ccc(CN(C)C[C@@H]2OCCCC[C@H](C)Oc3ccc(NS(=O)(=O)c4ccc(Cl)cc4)cc3C(=O)N([C@@H](C)CO)C[C@H]2C)cc1	T cruzi growth-1 inconclusive | T cruzi growth-2 100 | T cruzi growth-3 inactive | 3T3 cytotox inactive | 3T3 cytotox 2 104
CCCNC(=O)N(C)C[C@@H]1Oc2cc(C#Cc3cccc(F)c3)ccc2S(=O)(=O)N([C@H](C)CO)C[C@H]1C	T cruzi growth-1 inconclusive | T cruzi growth-2 105.7 | T cruzi growth-3 inactive | 3T3 cytotox 46.5 | 3T3 cytotox 2 94.1
Cc1ccc(S(=O)(=O)N[C@H]2CC[C@@H](CCn3cc(C4CCCC4)nn3)O[C@H]2CO)cc1	none (no result: T cruzi growth-1)
CC(C)CC#Cc1ccc2c(c1)O[C@H](CN(C)C(=O)C1CCC1)[C@H](C)CN([C@@H](C)CO)S2(=O)=O	none
C[C@@H]1CN([C@@H](C)CO)S(=O)(=O)c2ccc(-c3ccccc3)cc2O[C@H]1CN(C)Cc1cccc(F)c1	T cruzi growth-1 122 | T cruzi growth-2 99 | T cruzi growth-3 inconclusive | 3T3 cytotox 40 | 3T3 cytotox 2 103
COc1ccc(C#Cc2ccc3c(c2)O[C@H](CN(C)C(=O)NC2CCCCC2)[C@H](C)CN([C@@H](C)CO)S3(=O)=O)cc1	T cruzi growth-1 inconclusive | T cruzi growth-2 102 | T cruzi growth-3 inactive | 3T3 cytotox inactive | 3T3 cytotox 2 inactive
C[C@H](CO)N1C[C@H](C)[C@H](CN(C)S(=O)(=O)c2cccs2)Oc2ncc(-c3cc4ccccc4o3)cc2C1=O	T cruzi growth-1 123 | T cruzi growth-2 110 | T cruzi growth-3 inactive | 3T3 cytotox 35 | 3T3 cytotox 2 inactive
C[C@H]1CN([C@@H](C)CO)C(=O)c2cc(/C=C/c3ccccc3)cnc2O[C@H]1CN(C)C(=O)Nc1ccccc1F	T cruzi growth-1 101 | T cruzi growth-2 inconclusive | T cruzi growth-3 inactive | 3T3 cytotox inactive | 3T3 cytotox 2 51
O=C(C[C@@H]1CC[C@H]2[C@@H](COC[C@@H](O)CN2Cc2ccc3c(c2)OCO3)O1)Nc1ccc(-c2ccccc2)cc1	T cruzi growth-1 103 | T cruzi growth-2 95 | T cruzi growth-3 103 | 3T3 cytotox inactive | 3T3 cytotox 2 94
CC(C)CC#Cc1ccc2c(c1)O[C@H](CN(C)C(=O)C1CCC1)[C@@H](C)CN([C@@H](C)CO)S2(=O)=O	T cruzi growth-1 106 | T cruzi growth-2 107 | T cruzi growth-3 inactive | 3T3 cytotox inactive | 3T3 cytotox 2 104
CC(C)NC(=O)Nc1ccc2c(c1)C(=O)N([C@@H](C)CO)C[C@H](C)[C@H](CN(C)S(=O)(=O)c1cn(C)cn1)OCCCC[C@H](C)O2	none
O=C(CN1CCOCC1)N1CCCCN2[C@H](CO)[C@@H](c3ccc(C#Cc4ccccc4)cc3)[C@H]2C1	none
C[C@H](CO)N1C[C@H](C)[C@H](CN(C)C(=O)Nc2ccc(N3CCCCC3)cc2)OCc2cnnn2CCCC1=O	none
CC(C)NC(=O)N(C)C[C@H]1Oc2ccc(NC(=O)Nc3ccc4c(c3)OCO4)cc2CC(=O)N([C@H](C)CO)C[C@@H]1C	none
CNC[C@@H]1Oc2ccc(NC(=O)C3CC3)cc2C(=O)N([C@@H](C)CO)C[C@H]1C	none
CCS(=O)(=O)N1[C@H](CO)[C@H](c2ccc(C#CC(C)C)cc2)[C@@H]1C#N	none
O=C(c1ccccn1)N1C[C@@H]2[C@H](c3ccccc31)[C@@H](CO)N2C(=O)Cc1ccccc1	none
C/C=C/c1cnc2c(c1)C(=O)N([C@@H](C)CO)C[C@@H](C)[C@@H](CN(C)Cc1ccccc1F)O2	none (no result: T cruzi growth-1)

Assay outcomes deposited in PubChem BioAssay by Broad Institute.
